Data on twelve compounds can be found in PubChem BioAssay (NCATS).

Records with an inconclusive call do not appear. Calls of active or inactive are those of the source. Unless noted, the call rests on the fitted dose curve; in most records, active means well fitted curve in the direction sought with a large enough effect in the repeat runs; inconclusive means weak or mixed curves; inactive means no such curve, though single readings can be large; an effect the other way counts as inactive or inconclusive.

Assay [1] concerns the target Calcium and integrin-binding protein 1 (Homo sapiens) (UniProt Q99828). Description: Primary qHTS for Identification of Calcium Integrin Binding Protein 1 (CIB1) Competitor (AID 1508620; active means well fitted curve in the direction sought with a large enough effect; an effect the other way counts as inactive or inconclusive;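 further: GST tagged CIB1 binding a fluorescein labelled alphaIIb integrin peptide tracer; top concentration of the series differs between compounds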). In outline:
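CIB1-GST (1 uM final) and compound incubated 15 min at room temperature before adding FITC-alphaIIb peptide tracer (100 nM final). Competition for binding read by fluorescence polarization (ex 480, em 540) after another 15 min at room temperature.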

The target in assay [2] is Cytochrome P450 2D6 (Homo sapiens) (UniProt P10635). Description: Cytochrome P450 family 2 subfamily D member 6 (CYP2D6) small molecule antagonists: luciferase biochemical (cell-free) qHTS assay (AID 1645840). Further: nearly all actives have a fitted effect of over 55% in size. Further: potency means the concentration at half of the fitted maximal effect. In outline:
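P450-Glo luminescent screen: recombinant CYP2D6 enzyme–proluciferin substrate mix preincubated with compound 10 min at room temperature, then NADPH regeneration added for 1 h at room temperature. Detection reagent added for 20 min; luciferin light read as relative luminescence units.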
(In general: qHTS replaces the single test concentration by a dilution series.)

The target in assay [3] is Cytochrome P450 2C9 (Homo sapiens) (UniProt P11712). Kind of assay: Cytochrome P450 family 2 subfamily C member 9 (CYP2C9) small molecule antagonists: luciferase biochemical (cell-free) qHTS assay (AID 1645842). Further: nearly all actives have a fitted effect of over 55% in size. Further: potency means the concentration at half of the fitted maximal effect. A digest of the protocol:
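Luminescence, after 20 min with luciferin detection reagent, reflected CYP2C9 turnover during a 1 h NADPH-driven reaction at 37C. Enzyme-substrate mix contained 0.4% bovine serum albumin and was preincubated with compound 10 min at room temperature.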

Cytochrome P450 2C9 (Homo sapiens), sequence (P11712 whole entry, looked up): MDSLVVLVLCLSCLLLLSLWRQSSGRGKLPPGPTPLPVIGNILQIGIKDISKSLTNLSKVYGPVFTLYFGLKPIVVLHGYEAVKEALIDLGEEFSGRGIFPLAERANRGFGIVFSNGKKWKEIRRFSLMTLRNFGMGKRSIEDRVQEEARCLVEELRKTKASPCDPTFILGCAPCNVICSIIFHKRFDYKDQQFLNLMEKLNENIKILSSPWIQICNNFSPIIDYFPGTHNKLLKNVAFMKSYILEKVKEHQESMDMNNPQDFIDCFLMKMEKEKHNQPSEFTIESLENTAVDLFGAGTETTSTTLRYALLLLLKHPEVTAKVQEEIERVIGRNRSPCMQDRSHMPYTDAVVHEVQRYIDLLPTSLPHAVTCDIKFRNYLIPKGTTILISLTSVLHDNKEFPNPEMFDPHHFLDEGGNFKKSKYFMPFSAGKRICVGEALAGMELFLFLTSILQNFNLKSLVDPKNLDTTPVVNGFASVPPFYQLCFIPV
Cytochrome P450 2D6 (Homo sapiens), sequence (P10635 whole entry, looked up): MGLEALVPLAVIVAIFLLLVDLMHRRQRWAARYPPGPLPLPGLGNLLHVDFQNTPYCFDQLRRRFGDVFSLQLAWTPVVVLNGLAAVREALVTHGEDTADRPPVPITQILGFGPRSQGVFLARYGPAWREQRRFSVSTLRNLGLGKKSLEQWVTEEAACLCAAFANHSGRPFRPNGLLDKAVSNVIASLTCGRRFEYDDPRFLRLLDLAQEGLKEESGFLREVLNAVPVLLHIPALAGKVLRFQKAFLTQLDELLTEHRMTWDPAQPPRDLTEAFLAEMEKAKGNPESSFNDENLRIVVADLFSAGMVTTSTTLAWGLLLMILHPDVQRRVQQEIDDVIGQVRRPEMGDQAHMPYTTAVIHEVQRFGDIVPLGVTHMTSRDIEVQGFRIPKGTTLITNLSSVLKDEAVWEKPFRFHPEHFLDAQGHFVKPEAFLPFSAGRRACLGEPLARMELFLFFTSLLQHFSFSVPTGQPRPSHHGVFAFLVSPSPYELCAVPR
Calcium and integrin-binding protein 1 (Homo sapiens), sequence (Q99828 whole entry, looked up): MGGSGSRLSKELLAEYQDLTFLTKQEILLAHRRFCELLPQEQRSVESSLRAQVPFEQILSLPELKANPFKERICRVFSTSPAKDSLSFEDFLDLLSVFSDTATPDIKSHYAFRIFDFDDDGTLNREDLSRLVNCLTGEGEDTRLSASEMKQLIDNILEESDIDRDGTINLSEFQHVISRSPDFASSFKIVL

Consider `O=C(N[C@H](Cc1cscn1)C(=O)N[C@@H](CC1CCCCC1)[C@@H](O)[C@@H](O)C1CC1)c1nc2ccccc2[nH]1`, for which, in assay [1], the Potency result is “inactive”. Besides, the Potency in assay [2] was 19 µM (active); in assay [3], 1.34 µM (active).
Regarding `Cc1ccnn1-c1ccc(C(=O)N2CCN(S(=O)(=O)c3ccc(Cl)c(C(F)(F)F)c3)CC2)cc1`, the Potency entry in assay [1] and in assay [2] was “inactive” throughout. In assay [3], the Potency was 6.74 µM (active).
Regarding `O=C(Nc1ccc(C(F)(F)F)cn1)N1CCN(c2ncccc2C(F)(F)F)CC1`, the Potency result in assay [1] and in assay [2] was “inactive” throughout. Besides, the Potency in assay [3] was 3.01 µM (active).
On to `COc1ccc2c(c1)C(C(=O)N(Cc1ccc(N(C)C)cc1)c1ccc(C(C)C)cc1)CCC2` (stereo unspecified), for which the Potency entry in assay [1] and in assay [2] was “inactive” throughout. Besides, the Potency in assay [3] is 5.35 µM (active).
Turning to `CCCCc1ccc(NS(=O)(=O)c2ccc(F)cc2)cc1`, the Potency result in assay [1] was “inactive”. For the same compound, the Potency in assay [2] was 9.52 µM (active); in assay [3] it was 1.69 µM (active).
`O=C(C1CCCCC1)N(CCN1CCN(c2ccccc2O)CC1)c1ccccn1`: in assay [1], the Potency entry is “inactive”. Moreover, the Potency in assay [2] is 10.7 µM (active); in assay [3], 12 µM (active).
The like results for `Cc1nc(Nc2ccc(F)cc2)nc(N2CCc3ccccc3C2C)c1C` (stereo unspecified) were, in that order, “inactive”, 7.56 µM (active) and 5.35 µM (active).
The corresponding values for `CCCC(CCC)C(=O)NCc1ccc2c(cnn2-c2ccccc2OC)c1` are “inactive”, 13.5 µM (active) and 1.9 µM (active).
Consider `CC(C)(O)c1ccn2c(-c3ccc(F)c(-c4ccc(F)cc4C#N)c3)cnc2c1F`, for which the Potency result in assay [1] is “inactive”. The Potency is 19 µM (active) in assay [2] and 0.756 µM (active) in assay [3].
Regarding `O=C(NCCCN1CCC2(CC1)OCc1ccccc12)[C@H]1CCCN1Cc1ccccc1`, the Potency result in assay [1] and in assay [3] was “inactive” in each case. For the same compound, the Potency in assay [2] was 2.13 µM (active).
On to `O=C(Nc1ccc(N(Cc2ccsc2)C(=O)Cn2nnc3ccccc32)cc1)C1CC1`, for which the Potency result in assay [1] was “inactive”. In addition, the Potency in assay [2] is 4.77 µM (active); in assay [3], 1.51 µM (active).
`Fc1ccc2c(CCNCc3cccc(OCC(F)(F)C(F)F)c3)c[nH]c2c1`: the Potency entry in assay [1] is “inactive”. Further, the results for the Potency in assay [2] and in assay [3] were 0.0477 µM (active) and 9.52 µM (active), respectively.
